Source: the supplement of paper PMC11732987, “Enantioselective OTUD7B fragment discovery through chemoproteomics screening and high-throughput optimisation” (Communications Chemistry, 2025)

Key:
Assay in all cases: log2 ratio of Biotin-Ahx-Ub-VS probe labelling (fragment/DMSO); higher = less target engagement (more negative = stronger competition), active = hit call of the paper (q ≤ 0.05, log2 ratio ≤ -1)
Conditions in all cases: compound concentration: 200 uM; treatment time: 3 h
USP19 = target: T1, USP19 (UniProt O94966)
T1 sequence (whole entry): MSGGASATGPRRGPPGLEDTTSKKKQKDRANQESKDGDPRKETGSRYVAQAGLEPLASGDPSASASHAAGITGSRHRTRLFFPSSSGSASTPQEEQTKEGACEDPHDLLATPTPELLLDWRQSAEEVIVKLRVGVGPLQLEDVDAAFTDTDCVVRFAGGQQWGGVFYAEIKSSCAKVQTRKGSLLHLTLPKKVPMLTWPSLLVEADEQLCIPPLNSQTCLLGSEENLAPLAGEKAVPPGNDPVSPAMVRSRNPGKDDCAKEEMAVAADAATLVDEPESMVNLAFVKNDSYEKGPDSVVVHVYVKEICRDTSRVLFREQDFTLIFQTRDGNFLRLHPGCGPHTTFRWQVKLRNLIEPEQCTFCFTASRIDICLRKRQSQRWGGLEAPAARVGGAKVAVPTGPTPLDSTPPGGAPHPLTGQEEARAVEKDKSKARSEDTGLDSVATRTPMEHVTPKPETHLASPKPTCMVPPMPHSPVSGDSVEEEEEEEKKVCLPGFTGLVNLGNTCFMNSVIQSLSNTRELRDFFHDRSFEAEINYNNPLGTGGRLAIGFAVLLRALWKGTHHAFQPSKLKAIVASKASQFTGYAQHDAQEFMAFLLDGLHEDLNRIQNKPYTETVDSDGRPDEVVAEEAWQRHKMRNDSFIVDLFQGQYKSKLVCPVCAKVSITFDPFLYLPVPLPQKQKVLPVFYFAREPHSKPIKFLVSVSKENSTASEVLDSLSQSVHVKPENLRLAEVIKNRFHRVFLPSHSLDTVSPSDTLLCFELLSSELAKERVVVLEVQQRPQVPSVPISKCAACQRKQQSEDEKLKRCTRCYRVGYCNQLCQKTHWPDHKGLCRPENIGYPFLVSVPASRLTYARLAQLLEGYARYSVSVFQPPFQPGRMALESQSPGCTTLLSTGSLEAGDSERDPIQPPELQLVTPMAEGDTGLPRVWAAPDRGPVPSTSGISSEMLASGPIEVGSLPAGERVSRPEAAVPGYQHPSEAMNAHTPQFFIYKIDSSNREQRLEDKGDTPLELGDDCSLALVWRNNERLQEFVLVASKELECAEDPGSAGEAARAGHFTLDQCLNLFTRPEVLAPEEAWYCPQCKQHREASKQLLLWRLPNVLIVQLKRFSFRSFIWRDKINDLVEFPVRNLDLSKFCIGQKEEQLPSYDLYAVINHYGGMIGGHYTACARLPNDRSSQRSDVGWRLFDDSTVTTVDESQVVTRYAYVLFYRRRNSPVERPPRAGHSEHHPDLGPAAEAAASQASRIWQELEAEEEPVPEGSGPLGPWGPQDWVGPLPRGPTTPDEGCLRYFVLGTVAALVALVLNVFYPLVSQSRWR
Method in brief: (§1)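 Labelled DUBs were enriched with NeutrAvidin, digested with LysC and trypsin, and run by diaPASEF LC-MS/MS. The labelling used Biotin-Ahx-Ub-VS at 0.5 µM final for 1 h on HEK293T lysate (495 µg per sample) previously treated in triplicate with fragment at 200 µM or vehicle for 3 h. Values are average log2 fragment/vehicle ratios by unpaired t-test on global-median-normalised Spectronaut quantities of proteins with ≥2 unique peptides.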

USP22 = target: T2, USP22 (UniProt Q9UPT9)
T2 sequence (whole entry): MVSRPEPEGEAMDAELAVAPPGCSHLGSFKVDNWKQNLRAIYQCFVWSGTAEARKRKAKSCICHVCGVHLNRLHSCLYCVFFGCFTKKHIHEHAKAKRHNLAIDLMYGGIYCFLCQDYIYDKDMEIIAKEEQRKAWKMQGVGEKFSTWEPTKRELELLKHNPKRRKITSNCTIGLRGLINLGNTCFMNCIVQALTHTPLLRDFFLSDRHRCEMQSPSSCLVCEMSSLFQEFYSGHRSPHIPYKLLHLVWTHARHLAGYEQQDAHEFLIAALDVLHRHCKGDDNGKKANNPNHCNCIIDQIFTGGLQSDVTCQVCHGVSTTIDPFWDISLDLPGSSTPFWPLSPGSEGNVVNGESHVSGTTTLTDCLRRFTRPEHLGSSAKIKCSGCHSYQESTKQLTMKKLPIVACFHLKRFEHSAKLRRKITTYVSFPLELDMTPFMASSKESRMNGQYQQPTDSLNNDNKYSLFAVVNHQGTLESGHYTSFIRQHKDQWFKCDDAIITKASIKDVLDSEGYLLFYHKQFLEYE
Method in brief: as §1

USP24 = USP24 (UniProt Q9UPU5)
USP24, sequence (Q9UPU5 whole entry): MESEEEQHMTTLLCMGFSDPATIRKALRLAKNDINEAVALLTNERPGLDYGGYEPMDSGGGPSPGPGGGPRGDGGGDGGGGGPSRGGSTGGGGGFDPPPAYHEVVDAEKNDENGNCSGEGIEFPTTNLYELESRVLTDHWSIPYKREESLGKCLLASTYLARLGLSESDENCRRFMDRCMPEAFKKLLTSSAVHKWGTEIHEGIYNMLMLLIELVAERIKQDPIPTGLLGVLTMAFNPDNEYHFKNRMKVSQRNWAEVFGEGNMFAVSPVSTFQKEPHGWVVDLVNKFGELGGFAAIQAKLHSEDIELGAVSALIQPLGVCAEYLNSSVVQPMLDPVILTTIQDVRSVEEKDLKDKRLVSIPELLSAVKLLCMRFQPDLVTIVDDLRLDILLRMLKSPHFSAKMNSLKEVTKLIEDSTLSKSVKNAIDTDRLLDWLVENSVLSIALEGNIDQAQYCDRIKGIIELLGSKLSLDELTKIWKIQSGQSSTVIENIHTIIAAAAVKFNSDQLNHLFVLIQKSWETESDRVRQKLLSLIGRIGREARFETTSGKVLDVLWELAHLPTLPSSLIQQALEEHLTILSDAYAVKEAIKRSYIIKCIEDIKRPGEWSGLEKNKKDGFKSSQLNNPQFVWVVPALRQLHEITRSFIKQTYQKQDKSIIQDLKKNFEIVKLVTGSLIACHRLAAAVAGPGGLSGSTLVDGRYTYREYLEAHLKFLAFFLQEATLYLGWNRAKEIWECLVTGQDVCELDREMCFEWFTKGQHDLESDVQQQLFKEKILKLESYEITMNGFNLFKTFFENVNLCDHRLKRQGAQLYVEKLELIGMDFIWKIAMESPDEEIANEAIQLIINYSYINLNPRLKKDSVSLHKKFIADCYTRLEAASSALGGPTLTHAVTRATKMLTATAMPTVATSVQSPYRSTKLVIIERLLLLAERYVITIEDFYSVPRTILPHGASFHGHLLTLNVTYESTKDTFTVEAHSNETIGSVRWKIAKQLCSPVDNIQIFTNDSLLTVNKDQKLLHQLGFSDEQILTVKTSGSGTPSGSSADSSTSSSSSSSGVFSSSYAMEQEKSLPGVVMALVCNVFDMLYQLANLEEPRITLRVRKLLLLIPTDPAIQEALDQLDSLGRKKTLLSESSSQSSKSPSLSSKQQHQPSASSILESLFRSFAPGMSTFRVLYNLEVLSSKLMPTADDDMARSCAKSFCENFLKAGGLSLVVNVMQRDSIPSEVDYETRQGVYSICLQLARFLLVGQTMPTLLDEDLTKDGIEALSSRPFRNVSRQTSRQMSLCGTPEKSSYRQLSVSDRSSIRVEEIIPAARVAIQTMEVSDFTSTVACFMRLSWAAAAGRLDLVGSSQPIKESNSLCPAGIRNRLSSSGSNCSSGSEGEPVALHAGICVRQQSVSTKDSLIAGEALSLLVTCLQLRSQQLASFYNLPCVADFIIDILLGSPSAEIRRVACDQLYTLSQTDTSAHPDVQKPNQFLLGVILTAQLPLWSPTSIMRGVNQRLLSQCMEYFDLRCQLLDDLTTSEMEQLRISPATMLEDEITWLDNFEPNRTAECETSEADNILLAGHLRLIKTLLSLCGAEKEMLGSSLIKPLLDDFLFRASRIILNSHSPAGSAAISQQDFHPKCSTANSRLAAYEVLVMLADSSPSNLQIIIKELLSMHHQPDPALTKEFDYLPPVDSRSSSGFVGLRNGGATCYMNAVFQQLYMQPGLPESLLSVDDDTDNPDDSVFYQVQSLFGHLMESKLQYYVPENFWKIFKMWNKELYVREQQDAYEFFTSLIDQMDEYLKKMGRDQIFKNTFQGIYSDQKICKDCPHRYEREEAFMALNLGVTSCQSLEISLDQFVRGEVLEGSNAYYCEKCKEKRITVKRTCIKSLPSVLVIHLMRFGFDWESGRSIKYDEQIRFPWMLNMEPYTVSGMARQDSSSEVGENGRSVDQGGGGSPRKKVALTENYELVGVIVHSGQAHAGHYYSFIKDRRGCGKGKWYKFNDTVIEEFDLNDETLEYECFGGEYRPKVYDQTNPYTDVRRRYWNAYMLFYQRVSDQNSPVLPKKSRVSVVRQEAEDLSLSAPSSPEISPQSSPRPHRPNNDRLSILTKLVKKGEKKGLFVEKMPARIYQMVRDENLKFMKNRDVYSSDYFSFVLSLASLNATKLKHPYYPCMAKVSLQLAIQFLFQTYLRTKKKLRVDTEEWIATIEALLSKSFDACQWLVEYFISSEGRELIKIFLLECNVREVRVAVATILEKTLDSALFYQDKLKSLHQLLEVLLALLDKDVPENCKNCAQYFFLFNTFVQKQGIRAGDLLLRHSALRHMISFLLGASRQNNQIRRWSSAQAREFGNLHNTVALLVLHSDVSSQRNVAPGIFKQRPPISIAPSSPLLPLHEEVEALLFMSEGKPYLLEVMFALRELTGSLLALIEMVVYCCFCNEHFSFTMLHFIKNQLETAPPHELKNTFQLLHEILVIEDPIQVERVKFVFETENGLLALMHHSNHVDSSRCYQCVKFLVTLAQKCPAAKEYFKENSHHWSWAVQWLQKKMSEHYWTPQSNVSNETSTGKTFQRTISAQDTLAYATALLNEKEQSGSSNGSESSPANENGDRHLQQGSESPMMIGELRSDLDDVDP
Method in brief: as §1

USP25 = target: T3, USP25 (UniProt Q9UHP3)
T3 sequence (whole entry): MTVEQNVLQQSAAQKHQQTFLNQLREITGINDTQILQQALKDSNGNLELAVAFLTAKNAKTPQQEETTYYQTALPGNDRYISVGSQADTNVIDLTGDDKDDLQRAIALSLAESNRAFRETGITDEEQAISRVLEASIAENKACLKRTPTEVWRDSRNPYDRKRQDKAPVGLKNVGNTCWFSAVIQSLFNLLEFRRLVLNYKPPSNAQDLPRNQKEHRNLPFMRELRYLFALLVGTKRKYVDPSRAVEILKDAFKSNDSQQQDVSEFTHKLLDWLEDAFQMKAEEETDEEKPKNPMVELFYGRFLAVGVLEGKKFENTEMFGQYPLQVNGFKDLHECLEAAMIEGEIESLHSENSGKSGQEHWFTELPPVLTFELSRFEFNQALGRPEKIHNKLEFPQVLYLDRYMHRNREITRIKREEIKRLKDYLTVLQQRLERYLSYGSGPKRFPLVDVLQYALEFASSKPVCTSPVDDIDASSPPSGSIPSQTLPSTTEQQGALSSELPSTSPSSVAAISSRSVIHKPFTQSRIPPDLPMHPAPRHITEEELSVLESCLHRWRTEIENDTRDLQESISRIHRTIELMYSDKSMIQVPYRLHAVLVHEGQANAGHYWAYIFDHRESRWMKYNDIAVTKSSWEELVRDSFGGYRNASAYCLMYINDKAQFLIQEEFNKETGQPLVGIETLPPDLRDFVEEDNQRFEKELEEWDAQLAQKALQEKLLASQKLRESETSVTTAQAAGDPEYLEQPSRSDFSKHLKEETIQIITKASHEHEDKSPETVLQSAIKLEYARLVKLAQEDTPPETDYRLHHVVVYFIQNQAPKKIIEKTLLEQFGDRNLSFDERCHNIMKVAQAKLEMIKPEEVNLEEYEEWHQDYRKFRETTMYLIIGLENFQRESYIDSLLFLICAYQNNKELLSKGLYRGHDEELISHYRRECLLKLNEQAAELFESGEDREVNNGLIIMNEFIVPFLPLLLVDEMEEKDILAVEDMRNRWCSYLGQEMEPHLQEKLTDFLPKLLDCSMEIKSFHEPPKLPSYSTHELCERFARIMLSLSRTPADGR
Method in brief: as §1

USP28 = target: T4, USP28 (UniProt Q96RU2)
T4 sequence (whole entry): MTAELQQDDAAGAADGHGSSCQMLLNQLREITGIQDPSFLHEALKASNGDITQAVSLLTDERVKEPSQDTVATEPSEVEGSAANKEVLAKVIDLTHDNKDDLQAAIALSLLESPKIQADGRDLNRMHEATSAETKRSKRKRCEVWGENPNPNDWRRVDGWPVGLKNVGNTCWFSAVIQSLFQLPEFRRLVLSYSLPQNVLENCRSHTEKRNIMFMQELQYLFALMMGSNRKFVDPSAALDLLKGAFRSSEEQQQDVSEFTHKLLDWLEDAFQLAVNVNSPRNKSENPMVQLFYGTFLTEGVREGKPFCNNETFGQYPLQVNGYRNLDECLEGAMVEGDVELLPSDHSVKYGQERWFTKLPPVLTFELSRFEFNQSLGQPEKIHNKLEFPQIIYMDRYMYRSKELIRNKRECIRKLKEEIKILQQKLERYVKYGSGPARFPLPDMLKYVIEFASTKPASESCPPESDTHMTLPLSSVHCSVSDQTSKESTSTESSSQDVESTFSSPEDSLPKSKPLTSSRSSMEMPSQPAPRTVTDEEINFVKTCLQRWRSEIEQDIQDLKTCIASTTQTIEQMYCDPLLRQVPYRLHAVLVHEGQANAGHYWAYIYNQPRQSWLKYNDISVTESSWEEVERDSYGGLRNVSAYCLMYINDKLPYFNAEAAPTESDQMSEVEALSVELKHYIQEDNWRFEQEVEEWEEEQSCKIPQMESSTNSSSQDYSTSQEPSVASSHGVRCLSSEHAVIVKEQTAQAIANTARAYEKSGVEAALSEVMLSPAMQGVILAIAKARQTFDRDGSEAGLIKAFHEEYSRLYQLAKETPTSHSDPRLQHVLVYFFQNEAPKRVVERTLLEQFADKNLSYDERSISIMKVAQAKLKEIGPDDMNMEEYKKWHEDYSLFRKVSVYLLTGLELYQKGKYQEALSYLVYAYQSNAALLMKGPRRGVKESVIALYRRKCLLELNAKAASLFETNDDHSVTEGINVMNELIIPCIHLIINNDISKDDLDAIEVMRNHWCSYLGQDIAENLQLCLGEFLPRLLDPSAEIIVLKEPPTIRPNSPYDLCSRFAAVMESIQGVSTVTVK
Method in brief: as §1

Measured: log2 ratio of Biotin-Ahx-Ub-VS probe labelling

O=C(CCl)NCCC1COCCO1 (stereo not given)
inactive: USP19 -0.207 | USP22 0.193 | USP24 -0.21 | USP25 -0.158 | USP28 -0.225
